Assay results published in PubChem BioAssay.
Values joined by “and” are separate entries in the source; they are usually repeats but may differ in a detail not shown here. Equal values may be shown once. Active and inactive are the calls of the source.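 How the source made its calls, unless noted: active means thallium flux through the channel raised or lowered by more than 3 SD from vehicle-only wells, actives on both sides; inactive means the rest.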

Legend:
[1] = liver-stage malaria parasite growth inhibition, primary screen, cell-based, HepG2, luciferase luminescence, HepG2 viability (AID 624349; in the data active means parasite load remaining mostly below about 12%, no sharp cut-off; inactive means mostly above about 10%;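 further: 100% = mean of DMSO negative control wells on the same plate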); conditions: P. berghei liver stage in HepG2, luciferase luminescence, concentration not given here; parasite load remaining: stronger effect = lower value; viability: measured here: HepG2 viability without parasites
[2] = modulation of C. elegans fzo-1 (AID 1259413; call rule not given here;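 further: fzo-1 mutant C. elegans worms in liquid wells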); conditions: C. elegans fzo-1 modulator screen, mean read-out; stronger effect = higher value
[3] = sensitizers of A549 cells to miR-34 induction, primary screen, imaging, A549 dox-inducible miR-34, nuclei and caspase counts (AID 1347080;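 active means compounds whose cell count with miR-34 switched on is under 0.7 times the count with it off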); conditions: A549 miR-34 inducible, Hoechst nuclei count, 48 h
[4] = survival rescue of mitochondrial mutant cells in low glucose, primary screen, MELAS cybrids, Rieske KO mouse fibroblasts, CellTiter-Glo (AID 1508586;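 active means mean z-score across replicates of 1.96 or higher in either the MELAS or the Rieske mutant cell line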;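 further: z relative to plate mean and SD of compound and empty wells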)
[5] = viability rescue of complex I mutant cybrids, primary screen, cell-based, galactose medium, ATP luminescence (AID 1645843;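 active means z-score of at least 1.8 in each of two replicates, scored against plate mean and spread of sample wells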;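 further: positive z means more ATP and so rescue of galactose-driven cybrid death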); conditions: complex I mutant cybrid cells, 72 h, stronger effect = higher value
F380Y = assay: modulators of BK channel variants, profiling panel, selectivity assay, cell-based, U2OS BacMam, thallium flux, beta subunits (AID 1259406); conditions: at 30 µM;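 further: initial slope of Thallos dye fluorescence rise after thallium is added; log ratio against the mean of 0.3% DMSO vehicle wells on the same plate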
F380Y/beta1 = assay: as above; conditions: at 30 µM
F380Y/beta2Delta = assay: as above; conditions: at 30 µM
F380Y/beta4 = assay: as above; conditions: at 30 µM
[6] = molecular target: Calcium-activated potassium channel subunit alpha-1 (Homo sapiens) + Leucine-rich repeat-containing protein 26 (Homo sapiens) (UniProt Q12791+Q2I0M4); assay: as above; conditions: F380Y/Slo1WT/gamma1, at 30 µM
Chain of Calcium-activated potassium channel subunit alpha-1 (Homo sapiens) + Leucine-rich repeat-containing protein 26 (Homo sapiens) (Q2I0M4 whole entry, looked up, one chain of several): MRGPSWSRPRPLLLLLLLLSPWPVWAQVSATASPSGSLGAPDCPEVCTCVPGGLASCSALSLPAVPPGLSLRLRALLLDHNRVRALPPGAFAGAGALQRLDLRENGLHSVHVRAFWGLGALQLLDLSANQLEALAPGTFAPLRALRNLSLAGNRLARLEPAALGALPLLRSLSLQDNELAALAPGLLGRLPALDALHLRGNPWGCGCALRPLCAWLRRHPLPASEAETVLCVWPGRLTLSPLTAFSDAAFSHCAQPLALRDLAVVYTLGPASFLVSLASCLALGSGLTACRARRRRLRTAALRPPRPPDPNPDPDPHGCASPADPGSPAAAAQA

R275C = assay: as above; conditions: at 30 µM
R275C/beta1 = assay: as above; conditions: at 30 µM
R275C/beta2Delta = assay: as above; conditions: at 30 µM
R275C/beta4 = assay: as above; conditions: at 30 µM
R275C/Slo1WT/beta2 = assay: as above; conditions: at 30 µM
[7] = Cy5 fluorescence interference with SSB-bound oligo, artefact control for HCV NS3 helicase inhibitor project, biochemical, NIH Clinical Collection, E. coli SSB (AID 743268; call rule not given here)
[8] = system: Hepatitis C virus NS3 helicase; assay: HCV NS3 helicase inhibitors, primary screen, biochemical, fluorescence polarization, NIH Clinical Collection (AID 743270; call rule not given here); conditions: NS3 helicase binding to Cy5-dT15 DNA, stronger effect = higher value, concentration not given here
[9] = molecular target: Single-stranded DNA-binding protein (Escherichia coli (strain K12)) (UniProt P0AGE0); assay: E. coli SSB displacement from DNA, counter-screen for HCV NS3 helicase inhibitor project, biochemical, fluorescence polarization, NIH Clinical Collection (AID 743271; in the data active means inhibition above about 28%); conditions: stronger effect = higher value, concentration not given here
[10] = fluorescence interference in NS3h assay format, artefact control for HCV NS3 helicase inhibitor project, biochemical, NIH Clinical Collection (AID 743272; call rule not given here;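 further: HCV NS3 helicase with a Cy5 labelled single stranded DNA probe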); conditions: fluorescence interference counterscreen, stronger effect = lower value
[11] = system: Neuropilin-2 / VEGF-C interaction (human); assay: inhibitors of NRP2–VEGF-C binding, biochemical, microplate binding format, z-score (AID 743281; call rule not given here); conditions: microplate NRP2/VEGF-C binding assay; stronger effect = lower value
[12] = stronger effect = lower value, cell number ratio, induced over uninduced
[13] = measured here: relative caspase fold change +Dox/-Dox
[14] = measured here: total cells with miR-34 induction, stronger effect = lower value
[15] = measured here: total cells without miR-34 induction
[16] = MELAS cybrid survival, CellTiter-Glo 48 h, stronger effect = higher value
[17] = Rieske KO mouse fibroblast survival, CellTiter-Glo 72 h

SMILES: CN1[C@@H]2CC[C@H]1CC(OC(=O)C(CO)c1ccccc1)C2 (stereo not given in full)
- parasite load remaining [1]: 41.5% (inactive) and 46.2% (inactive)
- viability [1]: 87.1% and 116%
- mean signal [2]: 274 (inactive)
- fold change [3, 12]: 0.947 (inactive) and 0.887 (inactive) and 0.871 (inactive)
- fold change [3, 13]: 2.84 and 0.579 and 1.47
- cell count [3, 14]: 10500 and 7790 and 9390
- cell count [3, 15]: 11100 and 8790 and 10800
- z-score [4, 16]: -0.283 (inactive) and 0.13 (inactive)
- z-score [4, 17]: 0.502 and 0.307
- z-score [5]: 0.56 (inactive) and 0.265 (inactive)
- log fold change Tl+ flux (F380Y): 0.0269 (inactive)
- log fold change Tl+ flux (F380Y/beta1): -0.0245 (inactive)
- log fold change Tl+ flux (F380Y/beta2Delta): 0.00535 (inactive)
- log fold change Tl+ flux (F380Y/beta4): 0.0216 (inactive)
- log fold change Tl+ flux [6]: 0.00679 (inactive)
- log fold change Tl+ flux (R275C): -0.0152 (inactive)
- log fold change Tl+ flux (R275C/beta1): -0.00104 (inactive)
- log fold change Tl+ flux (R275C/beta2Delta): 0.0208 (inactive)
- log fold change Tl+ flux (R275C/beta4): -0.00928 (inactive)
- log fold change Tl+ flux (R275C/Slo1WT/beta2): 0.0472 (inactive)

SMILES: O=C(O)C[C@H](O)C[C@H](O)/C=C/c1c(C2CC2)nc2ccccc2c1-c1ccc(F)cc1
- parasite load remaining [1]: 177% (inactive)
- viability [1]: 60.8%
- fluorescence ratio [7]: 0.98 (inactive)
- inhibition [8]: -2.84% (inactive)
- inhibition [9]: -1.18% (inactive)
- fluorescence ratio [10]: 0.96 (inactive)
- outcome [11]: inactive
- mean signal [2]: 212 (inactive)
- fold change [3, 12]: 1.25 (inactive)
- fold change [3, 13]: 0.319
- cell count [3, 14]: 1740
- cell count [3, 15]: 1390
- log fold change Tl+ flux (F380Y): -0.03 (inactive)
- log fold change Tl+ flux (F380Y/beta1): 0.292 (active)
- log fold change Tl+ flux (F380Y/beta2Delta): 0.0555 (inactive)
- log fold change Tl+ flux (F380Y/beta4): 0.0888 (inactive)
- log fold change Tl+ flux [6]: 0.113 (active)
- log fold change Tl+ flux (R275C): 0.0026 (inactive)
- log fold change Tl+ flux (R275C/beta1): 0.226 (active)
- log fold change Tl+ flux (R275C/beta2Delta): 0.114 (active)
- log fold change Tl+ flux (R275C/beta4): 0.107 (active)
- log fold change Tl+ flux (R275C/Slo1WT/beta2): 0.12 (active)

SMILES: CC1(C)SC2C(NC(=O)Cc3ccccc3)C(=O)N2C1C(=O)O (stereo not given)
- parasite load remaining [1]: 67.7% (inactive)
- viability [1]: 89.4%
- fluorescence ratio [7]: 1.02 (inactive)
- inhibition [8]: -1.36% (inactive)
- inhibition [9]: 1.05% (inactive)
- fluorescence ratio [10]: 1 (inactive)
- mean signal [2]: 247 (inactive)
- fold change [3, 12]: 0.988 (inactive)
- fold change [3, 13]: 2.34
- cell count [3, 14]: 10600
- cell count [3, 15]: 10700
- z-score [5]: -0.1 (inactive)
- log fold change Tl+ flux (F380Y): -0.0498 (inactive)
- log fold change Tl+ flux (F380Y/beta1): -0.0346 (inactive)
- log fold change Tl+ flux (F380Y/beta2Delta): -0.00781 (inactive)
- log fold change Tl+ flux (F380Y/beta4): 0.000902 (inactive)
- log fold change Tl+ flux [6]: 0.0267 (inactive)
- log fold change Tl+ flux (R275C): 0.0404 (inactive)
- log fold change Tl+ flux (R275C/beta1): -0.00964 (inactive)
- log fold change Tl+ flux (R275C/beta2Delta): 0.00389 (inactive)
- log fold change Tl+ flux (R275C/beta4): -0.0356 (inactive)
- log fold change Tl+ flux (R275C/Slo1WT/beta2): -0.096 (inactive)

SMILES: Nc1ccn([C@@H]2CS[C@H](CO)O2)c(=O)n1
- parasite load remaining [1]: 60.8% (inactive) and 120% (inactive)
- viability [1]: 121% and 70.7%
- z-score [11]: 0.62 (inactive)
- mean signal [2]: 246 (inactive)
- fold change [3, 12]: 0.962 (inactive)
- fold change [3, 13]: 1.73
- cell count [3, 14]: 10700
- cell count [3, 15]: 11100
- z-score [4, 16]: -0.0861 (inactive)
- z-score [4, 17]: 0.0484
- z-score [5]: 1.21 (inactive)
- log fold change Tl+ flux (F380Y): 0.00141 (inactive) and 0.0147 (inactive)
- log fold change Tl+ flux (F380Y/beta1): -0.0646 (inactive) and -0.0414 (inactive)
- log fold change Tl+ flux (F380Y/beta2Delta): -0.00742 (inactive) and 0.0531 (inactive)
- log fold change Tl+ flux (F380Y/beta4): -0.0496 (inactive) and -0.00739 (inactive)
- log fold change Tl+ flux [6]: 0.0127 (inactive) and 0.0118 (inactive)
- log fold change Tl+ flux (R275C): -0.0937 (inactive) and 0.0141 (inactive)
- log fold change Tl+ flux (R275C/beta1): -0.00105 (inactive) and 0.0176 (inactive)
- log fold change Tl+ flux (R275C/beta2Delta): 0.0208 (inactive) and -0.0112 (inactive)
- log fold change Tl+ flux (R275C/beta4): 0.00653 (inactive) and -0.00304 (inactive)
- log fold change Tl+ flux (R275C/Slo1WT/beta2): 0.00916 (inactive) and -0.0234 (inactive)

SMILES: CC(N)(Cc1ccc(O)c(O)c1)C(=O)O (stereo not given)
- parasite load remaining [1]: 67.7% (inactive)
- viability [1]: 87.8%
- fluorescence ratio [7]: 0.1 (active)
- inhibition [8]: -3.18% (inactive)
- inhibition [9]: -0.48% (inactive)
- fluorescence ratio [10]: 0.96 (inactive)
- mean signal [2]: 264 (inactive)
- fold change [3, 12]: 1.03 (inactive) and 1.02 (inactive)
- fold change [3, 13]: 0.522 and 3.64
- cell count [3, 14]: 9990 and 9950
- cell count [3, 15]: 9680 and 9750
- z-score [5]: -1.27 (inactive) and -1.07 (inactive)
- log fold change Tl+ flux (F380Y): -0.0268 (inactive)
- log fold change Tl+ flux (F380Y/beta1): -0.0706 (inactive)
- log fold change Tl+ flux (F380Y/beta2Delta): -0.0381 (inactive)
- log fold change Tl+ flux (F380Y/beta4): -0.00847 (inactive)
- log fold change Tl+ flux [6]: -0.0181 (inactive)
- log fold change Tl+ flux (R275C): -0.0316 (inactive)
- log fold change Tl+ flux (R275C/beta1): -0.0727 (inactive)
- log fold change Tl+ flux (R275C/beta2Delta): -0.00349 (inactive)
- log fold change Tl+ flux (R275C/beta4): -0.0805 (inactive)
- log fold change Tl+ flux (R275C/Slo1WT/beta2): -0.125 (active)

SMILES: NC(=O)c1ncn(C2OC(CO)C(O)C2O)n1 (stereo not given)
- parasite load remaining [1]: 36.7% (inactive)
- viability [1]: 151%
- fluorescence ratio [7]: 1.01 (inactive)
- inhibition [8]: 1.36% (inactive)
- inhibition [9]: 5.62% (inactive)
- fluorescence ratio [10]: 1.05 (inactive)
- mean signal [2]: 278 (inactive)
- fold change [3, 12]: 0.987 (inactive) and 0.921 (inactive)
- fold change [3, 13]: 1.64 and 0.871
- cell count [3, 14]: 9950 and 8880
- cell count [3, 15]: 10100 and 9640
- z-score [4, 16]: -0.322 (inactive)
- z-score [4, 17]: 0.486
- z-score [5]: 1.69 (inactive)
- log fold change Tl+ flux (F380Y): -0.0109 (inactive)
- log fold change Tl+ flux (F380Y/beta1): -0.00666 (inactive)
- log fold change Tl+ flux (F380Y/beta2Delta): -0.00987 (inactive)
- log fold change Tl+ flux (F380Y/beta4): 0.00318 (inactive)
- log fold change Tl+ flux [6]: -0.0406 (inactive)
- log fold change Tl+ flux (R275C): 0.0183 (inactive)
- log fold change Tl+ flux (R275C/beta1): -0.000638 (inactive)
- log fold change Tl+ flux (R275C/beta2Delta): -0.0258 (inactive)
- log fold change Tl+ flux (R275C/beta4): -0.0315 (inactive)
- log fold change Tl+ flux (R275C/Slo1WT/beta2): 0.0198 (inactive)

SMILES: CC(C)(C)NC(=O)[C@@H]1C[C@@H]2CCCC[C@@H]2CN1C[C@@H](O)[C@H](Cc1ccccc1)NC(=O)[C@H](CC(N)=O)NC(=O)c1ccc2ccccc2n1
- parasite load remaining [1]: 82.5% (inactive) and 52% (inactive)
- viability [1]: 75.6% and 103%
- fluorescence ratio [7]: 1.02 (inactive)
- inhibition [8]: 2.77% (inactive)
- inhibition [9]: 12.2% (inactive)
- fluorescence ratio [10]: 1.01 (inactive)
- z-score [11]: 1.64 (inactive)
- mean signal [2]: 234 (inactive)
- fold change [3, 12]: 0.908 (inactive)
- fold change [3, 13]: 0.962
- cell count [3, 14]: 8420
- cell count [3, 15]: 9260
- z-score [4, 16]: -0.0678 (inactive)
- z-score [4, 17]: -1.19
- log fold change Tl+ flux (F380Y): -0.12 (active)
- log fold change Tl+ flux (F380Y/beta1): -0.0774 (inactive)
- log fold change Tl+ flux (F380Y/beta2Delta): -0.2 (active)
- log fold change Tl+ flux (F380Y/beta4): -0.072 (inactive)
- log fold change Tl+ flux [6]: -0.0094 (inactive)
- log fold change Tl+ flux (R275C): -0.273 (active)
- log fold change Tl+ flux (R275C/beta1): 0.138 (active)
- log fold change Tl+ flux (R275C/beta2Delta): -0.11 (active)
- log fold change Tl+ flux (R275C/beta4): 0.0316 (inactive)
- log fold change Tl+ flux (R275C/Slo1WT/beta2): -0.0147 (inactive)
